# Screening data from PubChem.
# A selection: hits, their analogues and other compounds. The true share with any hit is near 2.8%.
# Glyco luc inh: blocks N-linked glycosylation in D54 reporter cells; reporter increase, % at 12.5 µM; 360,000 tested, 0.23% active; D54 ERlucT glycosylation luciferase reporter, 24 h; percent of 100 nM tunicamycin response;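 active = mean luciferase reporter signal, scaled so untreated is 0 and the glycosylation-blocking control 100, at or above a set limit in every replicate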;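 also: luciferase carries N-glycosylation sites so blocking glycosylation raises the light; 0% = median of neutral control wells and 100% = median of 100 nM tunicamycin wells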
# PAX8 inh HTS: lowers PAX8-driven luciferase in RMG-I cells | AID 652154 | RMG-I TPO-luciferase reporter, SteadyGlo, 24 h | inhibition, % at 12.6 µM | 360,000 tested, 1.2% active;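 active = mean replicate inhibition at least 60% with every replicate also reaching 60%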;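 also: luciferase light reporting Pax8 driven TPO promoter activity; plate controls were median of neutral control wells for no effect and mitoxantrone controls for full effect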
# HIV Env fusion: inhibitors of HIV Env-mediated cell fusion | HeLa-JRFL Env/CEM21 cell fusion, luciferase | inhibition, % at 12.3 µM | 360,000 tested, 1.1% active;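 active = mean replicate inhibition score of at least 50 and every replicate individually at or above 50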;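 also: 0% = plate neutral controls and 100% = maraviroc near 300 nM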
# NSD2 inh: inhibitors of human histone methyltransferase NSD2; O96028; NSD2 peptide methylation, AlphaScreen, 120 min; inhibition, % at 12.5 µM; 310,000 tested, 0.54% active; in the data active = inhibition above about 50%
# Target sequence (O96028 whole entry, looked up): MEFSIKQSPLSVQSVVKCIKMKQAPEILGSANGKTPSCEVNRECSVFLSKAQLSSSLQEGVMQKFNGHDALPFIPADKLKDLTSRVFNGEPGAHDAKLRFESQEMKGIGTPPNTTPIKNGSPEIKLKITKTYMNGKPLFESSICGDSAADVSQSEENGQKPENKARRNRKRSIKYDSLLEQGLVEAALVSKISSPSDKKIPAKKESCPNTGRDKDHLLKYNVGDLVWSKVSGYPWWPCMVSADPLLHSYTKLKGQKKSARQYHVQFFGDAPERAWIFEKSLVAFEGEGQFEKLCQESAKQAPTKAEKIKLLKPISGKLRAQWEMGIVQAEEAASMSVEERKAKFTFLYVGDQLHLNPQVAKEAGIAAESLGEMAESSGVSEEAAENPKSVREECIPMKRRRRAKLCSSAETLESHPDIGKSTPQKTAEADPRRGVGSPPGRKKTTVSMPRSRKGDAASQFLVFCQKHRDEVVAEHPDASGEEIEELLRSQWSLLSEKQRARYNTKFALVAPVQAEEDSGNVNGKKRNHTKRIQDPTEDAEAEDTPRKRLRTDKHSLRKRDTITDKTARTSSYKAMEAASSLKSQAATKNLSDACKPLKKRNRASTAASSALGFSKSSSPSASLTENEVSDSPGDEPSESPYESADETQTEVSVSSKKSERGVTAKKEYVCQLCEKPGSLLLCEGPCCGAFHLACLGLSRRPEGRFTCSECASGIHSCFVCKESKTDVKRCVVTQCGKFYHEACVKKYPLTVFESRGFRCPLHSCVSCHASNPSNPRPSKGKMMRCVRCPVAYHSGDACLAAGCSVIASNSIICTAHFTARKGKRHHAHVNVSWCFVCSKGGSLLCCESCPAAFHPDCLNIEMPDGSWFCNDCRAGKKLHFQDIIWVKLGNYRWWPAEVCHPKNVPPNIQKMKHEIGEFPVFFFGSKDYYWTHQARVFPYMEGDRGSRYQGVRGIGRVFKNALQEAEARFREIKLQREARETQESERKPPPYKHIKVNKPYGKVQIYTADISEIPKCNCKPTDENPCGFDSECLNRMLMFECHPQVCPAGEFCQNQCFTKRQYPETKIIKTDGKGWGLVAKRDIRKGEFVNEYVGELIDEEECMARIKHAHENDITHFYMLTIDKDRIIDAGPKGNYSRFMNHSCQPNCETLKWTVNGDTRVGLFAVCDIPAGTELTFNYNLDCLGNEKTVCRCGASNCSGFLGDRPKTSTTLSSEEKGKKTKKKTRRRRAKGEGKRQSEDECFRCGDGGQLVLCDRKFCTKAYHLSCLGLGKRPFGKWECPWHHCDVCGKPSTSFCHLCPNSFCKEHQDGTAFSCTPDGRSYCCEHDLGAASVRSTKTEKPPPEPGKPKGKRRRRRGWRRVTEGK
# Shn3 inh set2: inhibitors of Schnurri-3 3'UTR reporter in osteoblasts; AID 588674; inhibition, % at 12.5 µM; Clone20 osteoblast Shn3 3'UTR firefly luciferase, 24 h; 360,000 tested, 0.52% active;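 active = mean inhibition of at least 75% with every replicate also reaching 75%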;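 also: 0% = median of neutral control wells and 100% = pilot-screen positive control compound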
# LMP1 NFkB inh: Epstein-Barr LMP1 NF-kappaB reporter inhibition; LMP1-induced NF-kappaB luciferase reporter cells, luminescence; inhibition, % at 12.5 µM; 350,000 tested, 0.69% active; in the data active = inhibition above about 41%;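 also: 0% = neutral control wells and 100% = reference inhibitor control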
# Starred values were filed as active, the others as inactive; i = inactive; ? = inconclusive; nt = not tested or not shown; [ ] = another dose, or the depositor's remark.
SMILES,Glyco luc inh,PAX8 inh HTS,HIV Env fusion,NSD2 inh,Shn3 inh set2,LMP1 NFkB inh
C[C@H](CO)N1C[C@H](C)[C@H](CN(C)S(=O)(=O)c2ccccc2)Oc2cc(-c3cccc(F)c3)ccc2S1(=O)=O,nt,nt,83*[16.7 µM],nt,nt,nt
Cc1ccccc1-c1ccc([C@@H]2[C@@H](CO)N3CCCCN(C(=O)NC4CCCC4)C[C@H]23)cc1,nt,82*,nt,nt,nt,nt
C[C@H](O)C#Cc1ccc([C@@H]2[C@H](CO)N3CCCCN(CC4CCOCC4)C[C@@H]23)cc1,nt,-17,nt,nt,nt,nt
O=C(Nc1ccc(OC(F)F)cc1)c1ncc(Cl)c(Cl)c1Cl,3,4,8,-6,-11,10
COc1ccc(C(C(=O)NC2CCCCC2)N(Cc2cccs2)C(=O)Cc2c[nH]c3ccccc23)cc1 (stereo not given),-7,52,?,-2,21,2
COc1cc(/C=N/NC(N)=S)ccc1OC(=O)c1ccc(C)cc1,2,81*,8,-2,-8,-7
CN=C1SC(CC(=O)Nc2ccc(F)cc2F)C(=O)N1/N=C/c1ccc(OC(F)F)c(OC)c1 (stereo not given),6,15,4,-2,83*,20
O=C(N/N=C/c1ccccn1)c1ccco1,5,-30,-13,-3,-11,-3
C/C=C/c1cnc2c(c1)C(=O)N([C@H](C)CO)C[C@@H](C)[C@@H](CN(C)Cc1ccccc1)O2,nt,nt,15[16.7 µM],nt,nt,nt
C[C@@H]1CN([C@H](C)CO)C(=O)c2cc(NC(=O)Nc3ccc(C(F)(F)F)cc3)ccc2O[C@@H](C)CCCCO[C@H]1CN(C)S(=O)(=O)c1ccc(F)cc1,nt,78*,46[16.7 µM],nt,nt,nt
C[C@@H]1CCCCO[C@@H](CN(C)S(=O)(=O)c2ccc(Cl)cc2)[C@H](C)CN([C@H](C)CO)C(=O)c2cc(N(C)C)ccc2O1,nt,33,12[16.7 µM],nt,nt,nt
O=C(C1CCOCC1)N1CC(=O)N2[C@@H](CO)[C@H](c3ccc(C#CC4CC4)cc3)[C@@H]2C1,nt,7,nt,nt,nt,nt
COc1ccc(OCc2cccc(C(=O)Nn3cc([N+](=O)[O-])cn3)c2)cc1,-7,93*,?,5,-26,83*
COc1cc(C2c3cc4c(cc3C3OC(=O)C2C3CO)OCO4)cc(OC)c1OC (stereo not given),8,76*,-147,nt,16,-2
Cc1ccc(C(=O)O/N=C(\N)c2ccccn2)c(Cl)c1,-19,105*,85*,-2,69,83*
O=C(CC1C[C@H](C(=O)N2CCCCC2)[C@@]2(CCc3ccccc3)c3[nH]c4ccccc4c3CCN2C1=O)NCCc1ccccn1 (stereo not given in full),8,35,-35,nt,10,69*
O=C(CSc1n[nH]c(=O)n1C1CC1)Nc1cc(Cl)ccc1Oc1ccccc1,-2,nt,128*,-2,60,37
CNc1ccc(Br)cc(C(=O)/C=C/c2cc(OC)ccc2OC)c1=O,6,92*,22,12,-42,?
CN(C)CCCN(C(=O)CCOc1ccccc1)c1nc2c(F)cccc2s1,-9,87*,13,nt,9,34
O=[N+]([O-])c1ccc(S(=O)(=O)N(CC(O)CN2CCCCC2)c2ccccc2)cc1 (stereo not given),3,15,-7,5,15,4
O=C1c2ccccc2-c2nnc(-c3ccccc3)cc21,-9,nt,nt,0,9,4
N#Cc1cc2c(nc1SC1CC(=O)N(c3ccccc3)C1=O)CCC2 (stereo not given),-10,nt,nt,nt,51,52*
COc1cccc(C#Cc2ccc([C@@H]3[C@H](CO)N4C(=O)CN(C(=O)c5ccccc5)C[C@@H]34)cc2)c1,nt,69*,nt,nt,nt,nt
COc1ccc(-c2ccc(C(C)=O)cc2)cc1[C@H]1[C@@H]2C=CCC[C@@]2(C)C(=O)N1Cc1ccccc1,-8,62*,14,nt,-14,2
CC1=C(SCc2ccccc2)C(=O)c2ccccc2C1=O,4,64*,-32,22,78,-1
SMILES,Glyco luc inh,PAX8 inh HTS,HIV Env fusion,NSD2 inh,Shn3 inh set2,LMP1 NFkB inh
COc1cc(C(=O)OCC(=O)c2c[nH]c3ccccc23)ccc1OCC(=O)N1CCOCC1,-3,13,-15,1,-8,9
C=CCNC(=O)[C@@H]1[C@H]2C(=O)O[C@H](c3ccccc3)[C@H](c3ccccc3)N2[C@H](c2ccccc2OCCO)[C@@]12C(=O)N(C(=O)OCCOC)c1ccc(C#CC3(O)CCCCCC3)cc12,nt,71*,-43[16.7 µM],nt,nt,nt
Cc1ccc(S(=O)(=O)N(C)C[C@@H]2OCCCC[C@H](C)Oc3ccc(NS(=O)(=O)c4ccc(Cl)cc4)cc3C(=O)N([C@@H](C)CO)C[C@@H]2C)cc1,nt,68*,46[16.7 µM],nt,nt,nt
O=C(C[C@H]1CC[C@H]2[C@@H](COC[C@H](O)CN2Cc2ccccc2)O1)N1CCOCC1,nt,-20,5[16.7 µM],nt,nt,nt
COc1ccccc1-c1ccccc1[C@H]1[C@@H](CO)N(C(=O)C2CC2)[C@H]1C#N,nt,0,nt,nt,nt,nt
COc1cc(NC(=O)c2ccccc2OCc2ccccc2)cc(OC)c1OC,28*,3,18,-3,1,7
C[C@@H]1CCCCO[C@@H](CN(C)Cc2ccc(C(F)(F)F)cc2)[C@@H](C)CN([C@@H](C)CO)C(=O)c2cc(NS(=O)(=O)c3ccccc3)ccc2O1,nt,94*,-39[16.7 µM],nt,nt,nt
Cc1ccc(S(=O)(=O)c2cc3c(=O)n4ccccc4nc3n(CCc3ccccc3)c2=N)cc1,69*,-5,-104,7,-5,-39
O=C(c1cccc(F)c1)N1CC(=O)N2[C@H](C1)[C@@H](c1ccc(-c3ccccc3F)cc1)[C@@H]2CO,nt,20,nt,nt,nt,nt
COCC#Cc1cnc2c(c1)C(=O)N([C@H](C)CO)C[C@@H](C)[C@H](CN(C)C(=O)c1cnccn1)O2,nt,nt,-19[16.7 µM],nt,nt,nt
CC(C)(C)n1nnnc1C(c1ccc(C(F)(F)F)cc1)N(Cc1ccc(F)cc1)Cc1ccco1 (stereo not given),-7,nt,nt,nt,89*,1
C[C@H](CO)N1C[C@H](C)[C@H](CN(C)Cc2ccc(C(=O)Nc3ccccc3N)cc2)Oc2c(NS(=O)(=O)c3ccccc3)cccc2C1=O,nt,29,nt,nt,nt,nt
O=C(C[C@H]1C=C[C@@H](NC(=O)Nc2ccc3c(c2)OCO3)[C@H](CO)O1)NCc1ccccc1,nt,-9,-10[16.7 µM],nt,nt,nt
COC(=O)CCn1nnc(-c2ccc(C(C)C)cc2)n1,-3,-3,66*,-2,70,?
C[C@H](CO)N1C[C@H](C)[C@H](CN(C)CC2CC2)OCCCC[C@H](C)Oc2ccc(NC(=O)Nc3ccccc3)cc2C1=O,nt,-1,25[16.7 µM],nt,nt,nt
Cc1ccc(-c2cc(NC(=O)CCl)n(-c3ccccc3)n2)cc1,21,-25,-31,4,nt,-10
CCCc1cn(CC[C@H]2CC[C@H](NC(=O)C3CCC3)[C@H](CO)O2)nn1,nt,-3,24[16.7 µM],nt,nt,nt
Cc1cc2nncn2c2ccccc12,6,1,-355,0,-20,0
CC(C)NC(=O)N(C)C[C@H]1Oc2ccc(NC(=O)Cc3cn(C)c4ccccc34)cc2C(=O)N([C@H](C)CO)C[C@H]1C,nt,-1,nt,nt,nt,nt
CCOc1ccc(C(C)=O)cc1COc1cccnc1[N+](=O)[O-],30*,19,33,3,1,51*
Cc1ccc(S(=O)(=O)NCC[C@H]2CC[C@@H](NC(=O)c3cccc(F)c3)[C@@H](CO)O2)cc1,nt,-21,9[16.7 µM],nt,nt,nt
O=C(C[C@H]1C[C@@H]2c3cc(NC(=O)c4cccnc4)ccc3O[C@@H]2[C@@H](CO)O1)NCCc1ccccc1,nt,-69,36[16.7 µM],nt,nt,nt
C[C@@H]1CN([C@H](C)CO)C(=O)c2ccccc2-c2ccccc2CO[C@@H]1CN(C)S(=O)(=O)c1ccc(C(F)(F)F)cc1,nt,-14,-23[16.7 µM],nt,nt,nt
COc1ccc2c3c(n(C)c2c1)[C@H](CO)N(C(=O)C1CC1)CC31CCN(Cc2cccc(F)c2)CC1,nt,70*,nt,nt,nt,nt
